Screens deposited in PubChem BioAssay by National Center for Advancing Translational Sciences (NCATS).
Hits are enriched below; roughly 21% of the tested compounds scored in any of these assays.
CHX counter: affects cycloheximide protein synthesis inhibition readout, counter-screen; 300,000 compounds, 12% hits; cell reporter, cycloheximide protein synthesis inhibition counterscreen; max response, %; in the data active = max response mostly above about 13%, no sharp cut-off; inactive = mostly below about 14%; note: read at 38.3 µM for the half of the compounds with a filed dose; 0% is about no effect
HCV inh: inhibitors of hepatitis C virus infection; 340,000 compounds, 3.4% hits; Potency, µM (highest dose often 41.8 µM), without a hit: at the top dose activity change, negative = inhibition, most hits filed as inhibitors; Huh7.5.1 HCVcc-Cre infection, luciferase reporter, 44 h; note: potency is the fitted concentration of half-maximal effect; % is set by controls: 0 for no effect and ±100 for the full control effect
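After 44 h co-culture of compound, cells and HCVcc-Cre (~0.5 moi), substrate is added for 15 min at room temperature and luciferase measured over 15 sec. Cells were seeded at 1,000/well and pre-cultured 4 h.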
Pf growth 48h: inhibits P. falciparum growth in the first generation, 48 h; P. falciparum luciferase growth in erythrocytes, 48 h; Potency, µM (top dose mostly 28.7 µM), inactives show at the top dose activity change, negative = inhibition, actives largely listed as inhibitors; 310,000 compounds, 5.9% hits; AID 504832; note: potency is the fitted concentration of half-maximal effect; % is set by controls: 0 for no effect and ±100 for the full control effect
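Cell-based growth assay: transgenic P. falciparum expressing firefly luciferase, cultured in red cells within RPMI 1640 containing 0.5% w/v Albumax, 24 mM bicarbonate and gentamycin. A drop in luciferase activity indicates inhibition.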
Pf growth 96h: inhibits malaria parasite growth, 96 h. P. falciparum luciferase reporter growth, 96 h. Potency, µM (highest dose often 28.7 µM), inactives show top-dose activity change, negative = inhibition, most hits filed as inhibitors. 320,000 compounds, 6.9% hits. AID 504834; note: potency is the fitted concentration of half-maximal effect; % is set by controls: 0 for no effect and ±100 for the full control effect
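Delayed-death screen, second-generation endpoint: infected erythrocytes, 2% hematocrit, 0.05% parasitemia final; 96 hours at 37 C, 5% CO2; luciferase detection reagent; luminescence decrease equals reduced growth.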
HCMV antiviral: blocks human cytomegalovirus replication; HFF cells, HCMV-luciferase reporter, 72 h; stronger effect = lower value; activity change, negative = inhibition, % at 57.5 µM; 410,000 compounds, 4.5% hits; AID 1259415; in the data active = activity change below about -60%; inconclusive = no clear call, values can overlap the other calls; inactive = above about -39%; note: % is set by controls: 0 for no effect and ±100 for the full control effect
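Steps: HFFs plated, 16 h 37C; compounds added; HCMV-luciferase added to MOI 1 PFU/cell; 72 h 37C; OneGlo reagent, 5 min room temperature; luminescence read, normalized to controls.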
Shiga toxin inh: blocks Shiga toxin action in Vero cells; inhibition, % at 38.7 µM; AID 2315; 290,000 compounds, 9.2% hits; Vero cells, Shiga toxin protein synthesis inhibition reporter; in the data active = inhibition mostly above about 28%, no sharp cut-off; inactive = mostly below about 43%; note: 0% is about no effect
The depositor's hits bear a star; ? = inconclusive; / = no result shown; ! = a repeat was not active; [ ] = dose if it differs, or a comment. Unless noted, calls come from the whole dose curve; as a rule, active = well fitted inhibition curve with a large enough effect; inconclusive = small, poorly fitted or top-dose-only effect, or another doubt; inactive = no such curve, though single readings can be large or run the other way.

SMILES	CHX counter	HCV inh	Pf growth 48h	Pf growth 96h	HCMV antiviral	Shiga toxin inh
CSCc1c(C(=O)OCC(=O)NC2CCCCC2)oc2ccccc12	/	-19%	-6%	-1%	-14	/
CCN(CC)S(=O)(=O)c1cc(NC(=O)CNc2cccc(S(=O)(=O)N3CCOCC3)c2)ccc1C	/	5.6µM*	?	?	-85*	/
CSCC[C@H](NC(=O)c1ccc(NC[C@@H](N)CS)cc1-c1ccccc1)C(=O)O	-5	/	/	/	/	-9
Cc1cc(C(=O)N/N=C/c2ccc(OC(=O)c3ccccc3Br)cc2)n[nH]1	11	-11%	7%	-4%	-29	29
COc1ccc(CCN(C(=O)C(F)(F)F)C(C(=O)NC2CCCCC2)c2ccc(C)s2)cc1 (stereo not drawn)	-4	-12%	?	8.3µM*	-8	-3
COc1ccc([C@@H]2CC=C(C(=O)O)[C@H](c3ccc(F)cc3)N2S(=O)(=O)c2ccc(C)cc2)cc1OC	/	0%	?	10µM*	10	/
Cc1cc(N2CCOCC2)c2c(N)c(Br)cc(C)c2n1	-4	?	11%	/	-82*	-14
CCC(C)(C)n1nnnc1C(c1ccc(C)cc1)N1CCC(C)CC1 (stereo not drawn)	8	-10%	10µM*	145%	?	16
NC(=O)c1ccsc1NC(=O)COc1ccccc1	42*	5%	268%	/	88	86*
Cc1c(Cl)cccc1NC(=S)NCCc1ccc(C(F)(F)F)cc1	-3	11µM*	6.6µM*	13µM*	-33	-4
COC(=O)c1cc(Cl)ccc1NC(=O)CSc1ncc(S(=O)(=O)c2ccc(Br)cc2)c(=O)[nH]1	/	/	/	/	-35	/
Fc1ccccc1N1CCN(C2CCCN(Cc3ccccc3C(F)(F)F)C2)CC1 (stereo not drawn)	-1	-22%	0%	13%	-1	-13
Cc1ccc(S(=O)(=O)/C(C#N)=C/c2c[nH]c3ccccc23)cc1	-3	27%	-16%	/	73	-13
O=C(Nc1ccc(NC(=O)c2cccs2)cc1)c1ccc(Br)o1	14	-16%	/	31%	-33	28
COC(=O)c1cn(C(=O)/C=C/c2ccc(OC)c(OC)c2)c2ccccc12	2	?	?	94%	-7	4
CC(=O)c1ccc(OCCCC(=O)Nc2ccc(Cl)c(S(=O)(=O)N3CCOCC3)c2)cc1	/	2.5µM*	/	/	-79*	/
CCOc1ccccc1Nc1cc(C)nc2ccccc12	/	/	/	/	-62*	/
CN(Cc1nccn1C)C(=O)c1ccc(OC2CCN(CCc3ccccc3)CC2)cc1	5	?	-5%	?	-36	-21
COc1ccc(CCC(=O)N2CCc3c([nH]c4ccccc34)C2c2ccc(F)cc2)cc1 (stereo not drawn)	/	/	/	/	-80*	/
COc1ccc(Cc2c(O)nc(SCC(=O)NC(C)(C)C)[nH]c2=O)cc1	1	6%	7%	?	-3	-20
Cc1noc(C)c1COc1ccc(C(=O)Nc2cccnc2)cc1	-4	-16%	0%	?	-5	-9
COc1cccc(CN(C(=O)c2cccc(C)c2)C2CCS(=O)(=O)C2)c1 (stereo not drawn)	/	/	/	/	3	/
CC(C)N(Cc1nc(-c2ccccc2)no1)C(=O)C(Cl)(Cl)Cl	8	?	1.9µM*	-31%[1.15 µM]	-37	1
CC(Sc1nc(NC(C)(C)C)nc(N(C)C)n1)C(=O)Nc1ccccc1 (stereo not drawn)	7	-21%	?	?	-61*	-18
CCOc1ccc(CN2CCCC(N3CCN(c4ccc(OC)cc4)CC3)C2)cc1 (stereo not drawn)	1	-28%	?	?	-10	-3
SMILES	CHX counter	HCV inh	Pf growth 48h	Pf growth 96h	HCMV antiviral	Shiga toxin inh
CCOC(=O)c1sc(NC(=O)c2cc(-c3ccccc3C)nc3ccccc23)c(C#N)c1C	4	7.1µM*	/	?	-105*	5
N#Cc1ccc(NCCNCC(=O)N2N=CCC2C#N)nc1 (stereo not drawn)	1	/	/	/	/	61
CC1CCCCC12NC(=O)N(CC(=O)Nc1cccnc1)C2=O (stereo not drawn)	/	/	/	/	9	/
O=C(NCCCN1CCN(c2ccc(F)cc2)CC1)NC12CC3CC(CC(C3)C1)C2	-3	?	/	250%	-79*	10
Cn1c(OCc2cccnc2)nc2c1c(=O)n(Cc1ccc(Br)cc1)c(=O)n2C	-4	?	?	-12%	-36	8
O=S(=O)(c1ccc(Cl)cc1)c1nc(-c2ccco2)oc1SCc1ccccc1F	/	/	/	/	-15	/
COc1ccc2oc(C(=O)OCC(=O)N3CCN(S(=O)(=O)c4ccccc4)CC3)c(C)c2c1	/	-15%	?	-6%	-20	/
Cc1cc(C)c(S(=O)(=O)/N=C2\C=C(NS(=O)(=O)c3ccccc3)C(=O)c3ccccc32)c(C)c1	-1	9%	-24%	-24%	55	-2
COCCNC(=O)C1(C)Cc2c(-c3ccc(N(C)C)cc3)ccnc2O1 (stereo not drawn)	/	/	/	/	4	/
O=C(Nc1sc2c(c1C(=O)NCC1CCCO1)CCC2)c1cc(=O)c2cc(Cl)ccc2o1 (stereo not drawn)	/	/	/	/	-10	/
Cc1ccc(-n2ncc3c(N4CCCCCC4)ncnc32)cc1Cl	/	/	/	/	-90*	/
Cc1ccc(S(=O)c2snnc2C)cc1 (stereo not drawn)	-2	3%	/	-15%	18	-6
CCN1CCN(C(CNS(=O)(=O)c2ccc(OC)c(C)c2)c2cccnc2)CC1 (stereo not drawn)	8	0%	-5%	15µM*	29	-15
O=C(c1cccc(Cl)c1)C1CCCN(C(=O)c2ccoc2)C1 (stereo not drawn)	-2	-2%	-8%	10µM*	-35	-4
CC(NC(=O)CCc1nnc(Cc2cccc(C(F)(F)F)c2)o1)C1CC1 (stereo not drawn)	53*	2%	3%	32%	80	92*
Cc1cccc(C(=O)NCC(=O)N2CC=C(c3ccccc3)CC2)c1	/	5.6µM*	-9%	-2%	12	/
CC1S/C(=C(\C#N)C(=O)NCc2ccco2)N(c2ccc(F)cc2)C1=O (stereo not drawn)	1	4%	1%	108%	-97*	-16
COC(=O)C1=CN(c2ccc(OC)cc2)C=C(C(=O)OC)C1c1ccc(C)c([N+](=O)[O-])c1	1	?	13µM*	20%	-78*	-5
O=C(NC(c1ccc(Cl)cc1)c1ccccn1)C1CCN(CCOc2ccc(Cl)cc2Cl)CC1 (stereo not drawn)	/	/	/	/	4	/
COc1ccc(CN2C(=O)C(CC(=O)NCCc3ccccn3)CC(C(=O)N(C)C)=C2C)cc1 (stereo not drawn)	/	/	/	/	-9	/
O=C(Nc1nccs1)c1ccc(-c2ccc(F)c(Cl)c2)o1	45*	22µM*	?	4%	18	102*
